Assay results taken from the supplement of paper PMC13380429.

Experiments:
[1] = test system: Vero E6 infected with SARS-CoV-2; assay: morphology score (similarity to uninfected cells); higher = more like uninfected cells; conditions: 24 h
[2] = test system: Vero E6 infected with SARS-CoV-2; assay: SARS-CoV-2 infection rate relative to infected DMSO; higher = more infection, active = 60 or less; conditions: 24 h

Row | Compound | morphology score [1] | SARS-CoV-2 infection rate [2]
1 | C/C=C(/C)C(=O)O[C@H]1C(C)=C[C@]23C(=O)[C@@H](C=C(CO)[C@@H](O)[C@]12O)[C@H]1[C@@H](C[C@H]3C)C1(C)C [ingenol-mebutate] (0.833333 µM) | -0.298 | 95% (inactive)
2 | CC(C)(C)c1ccc(CN2CCN(C(c3ccccc3)c3ccc(Cl)cc3)CC2)cc1 (stereo not drawn) [buclizine] (10 µM) | 0.307 | 90.5% (inactive)
3 | C[n+]1c2cc(N)ccc2cc2ccc(N)cc21 [acriflavinium] (0.833333 µM) | 0.0932 | 98.5% (inactive)
4 | CS(=O)(=O)Nc1ccc([N+](=O)[O-])cc1Oc1ccccc1 [nimesulide] (10 µM) | 0.0266 | 105% (inactive)
5 | COc1ccccc1OCCNCC(O)COc1cccc2[nH]c3ccccc3c12 (stereo not drawn) [carvedilol] (10 µM) | 0.134 | 97.5% (inactive)
6 | CC(NCCc1ccc(O)cc1)C(O)c1ccc(O)cc1 (stereo not drawn) [ritodrine] (10 µM) | 0.154 | 96% (inactive)
7 | CCCN(CCC)C1Cc2cc(OC)c(OC)cc2C1 (10 µM) | 0.231 | 109% (inactive)
8 | Nc1ccc(S(=O)(=O)Nc2nccs2)cc1 [sulfathiazole] (10 µM) | 0.0413 | 114% (inactive)
9 | O=P(O)(O)C(O)(Cc1cnc2ccccn12)P(=O)(O)O [minodronic-acid] (10 µM) | -0.0261 | 108% (inactive)
